We go through seven molecules from PubChem BioAssay (NCATS).

Results filed as inconclusive are left out. The source made the active and inactive calls. Unless noted, calls follow the shape of the dose curve; as a rule, active = well fitted curve in the direction sought with a large enough effect; inconclusive = small, poorly fitted or top-dose-only effect, or another doubt; inactive = no such curve, though single readings can be large; an effect the other way counts as inactive or inconclusive.

For test [1], the target named is Alpha-galactosidase A (Homo sapiens) (UniProt P06280). Kind of test: Counterscreen for Glucocerebrosidase Inhibitors: qHTS Assay for Human alpha-Galactosidase at pH 4.5 (AID 992). Also: 0% is about no effect. Put shortly: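 Human enzyme (2 nM) with 80 uM 4-methylumbelliferyl alpha-D-galactopyranoside in 50 mM citric acid, 0.005% Tween-20, pH 4.5, 20 min at room temperature. Compounds 0.7 nM–77 uM; fluorescence Ex 365/Em 440 after pH 10 stop; AC50 from Hill fits.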
Chain of Alpha-galactosidase A (Homo sapiens) (P06280 whole entry, looked up): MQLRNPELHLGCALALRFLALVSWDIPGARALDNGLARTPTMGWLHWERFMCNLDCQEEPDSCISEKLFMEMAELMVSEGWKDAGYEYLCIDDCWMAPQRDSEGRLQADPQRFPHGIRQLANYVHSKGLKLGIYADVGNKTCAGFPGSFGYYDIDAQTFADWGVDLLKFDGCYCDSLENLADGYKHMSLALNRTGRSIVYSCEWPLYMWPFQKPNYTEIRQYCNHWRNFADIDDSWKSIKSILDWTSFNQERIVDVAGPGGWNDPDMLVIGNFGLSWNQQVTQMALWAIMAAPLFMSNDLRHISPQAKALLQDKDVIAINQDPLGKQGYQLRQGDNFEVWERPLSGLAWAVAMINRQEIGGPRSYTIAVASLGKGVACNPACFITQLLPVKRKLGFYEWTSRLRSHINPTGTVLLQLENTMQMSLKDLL

The target of test [2] is alpha-glucosidase (Oryza sativa, rice) (UniProt Q653V4). Kind of test: Counterscreen for Glucocerebrosidase Inhibitors: qHTS Assay for Rice alpha-Glucosidase at pH 5.0 (AID 997).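 Also: 0% = full activity with enzyme and -100% = basal without enzyme.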 The essentials:
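Rice alpha-glucosidase (4 nM final) with 400 uM 4-methylumbelliferyl-alpha-D-glucopyranoside in citrate buffer pH 5.0, 20 min at room temperature, stopped at pH 10; fluorescence 365/440 nm, compounds 0.7 nM–77 uM, AC50 from Hill fits.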
In general terms: A counterscreen serves to expose hits that act by an unwanted route or on another target.

Test [3] in a line: Cell Viability - LYMP2-008 (AID 980). Also: % is scaled to controls: 0 for no effect and ±100 for the full control effect; nearly all actives have a fitted effect of over 60% in size. Put shortly:
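LYMP2-008 lymphoblastoid cells (2500/well) plated 5 h, then treated 24 h at 37 C in complete medium. Viability read as intracellular ATP by CellTiter-Glo luminescence after 30 min at room temperature; AC50 from Hill fits.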

Test [4] in a line: Cell Viability - LYMP2-010 (AID 981). Also: % is scaled to controls: 0 for no effect and ±100 for the full control effect; nearly all actives have a fitted effect of over 55% in size. Put shortly:
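Human lymphoblastoid LYMP2-010 cells (2500/well) treated 24 h at 37 C in complete medium; viability read as intracellular ATP by CellTiter-Glo luminescence. AC50 from Hill fits of concentration-response data; tetraoctylammonium bromide positive control.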

The nature of test [5]: Cell Viability - LYMP2-012 (AID 982).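 Also: cellular ATP by luciferase luminescence where a drop means cytotoxicity; cells exposed to compound for one day before reading; 0% = DMSO only and full loss = 92 µM tetraoctylammonium bromide; nearly all actives have a fitted effect of over 55% in size.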
Test [6] in a line: Cell Viability - LYMP2-014 (AID 983).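 Also: plate controls were DMSO only for no effect and 92 µM tetraoctylammonium bromide for full effect; nearly all actives have a fitted effect of over 50% in size.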 Put shortly:
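LYMP2-014 human lymphoblastoid cells, 2500/well, treated 24 h at 37 C in complete medium; viability by CellTiter-Glo ATP luminescence after 30 min at room temperature. AC50 from Hill fits of qHTS concentration-response; tetraoctylammonium bromide positive control.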

Test [7] in a line: Cell Viability - LYMP2-016 (AID 984). Also: % is scaled to controls: 0 for no effect and ±100 for the full control effect; nearly all actives have a fitted effect of over 55% in size. Put shortly: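 Human lymphoblastoid LYMP2-016 cells, 2500 per well, treated with compounds for 24 h at 37 C. Viability read as intracellular ATP by CellTiter-Glo luminescence after 30 min at room temperature; AC50 from Hill fits of concentration-response.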
Test [8] in a line: Cell Viability - LYMP2-018 (AID 985).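 Also: compound exposure lasted 24 hr at 37 °C; plate controls were DMSO only for no effect and tetraoctylammonium bromide at 92 µM for full effect; nearly all actives have a fitted effect of over 50% in size.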 Put shortly: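 Human lymphoblastoid LYMP2-018 cells, 2500/well, settled 5 hr at 37 C then exposed to compound 24 hr at 37 C; intracellular ATP measured by CellTiter-Glo luminescence. AC50 from Hill-equation concentration-response fits.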
Test [9] is described as follows: Cell Viability - LYMP2-020 (AID 986).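 Also: plate controls were DMSO only for no effect and tetraoctylammonium bromide at 92 µM for full effect; nearly all actives have a fitted effect of over 55% in size.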 Put shortly:
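Human lymphoblastoid LYMP2-020 cells (2500/well) preincubated 5 h at 37 C, then treated 24 h at 37 C. Viability measured as intracellular ATP by CellTiter-Glo luminescence after 30 min at room temperature; AC50 from Hill fits.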

A short description of test [10]: Cell Viability - LYMP2-022 (AID 987). The essentials:
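LYMP2-022 lymphoblastoid cells (2500/well, complete medium) were treated with compounds for 24 hours at 37 C; intracellular ATP was then read by CellTiter-Glo luminescence after 30 min at room temperature. AC50 values were derived from Hill-equation fits.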

A short description of test [11]: Cell Viability - LYMP2-024 (AID 988).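 Also: plate controls were DMSO only for no effect and 92 µM tetraoctylammonium bromide for full effect; nearly all actives have a fitted effect of over 60% in size.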 The essentials: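 Human lymphoblastoid LYMP2-024 cells (2500/well) rested 5 hr, then treated with compound for 24 hr at 37 C in complete medium. Viability was measured as intracellular ATP by CellTiter-Glo luminescence. AC50 values came from Hill-equation fits.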
The nature of test [12]: Cell Viability - LYMP2-026 (AID 989). Also: % is scaled to controls: 0 for no effect and ±100 for the full control effect; nearly all actives have a fitted effect of over 50% in size. Put shortly: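 Human lymphoblastoid LYMP2-026 cells, 2500/well, exposed to compound 24 h at 37 C in complete medium. Viability as intracellular ATP by CellTiter-Glo luminescence; AC50 from Hill fits of qHTS concentration-response.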
Test [13] is described as follows: Cell Viability - LYMP1-002 - Assay at 24 hr (AID 993). Also: % is scaled to controls: 0 for no effect and ±100 for the full control effect. Put shortly:
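Human lymphoblastoid LYMP1-002 cells (2500/well) treated 24 h at 37 °C; viability as intracellular ATP by CellTiter-Glo luminescence. Tetraoctylammonium bromide as positive control; AC50 from Hill-equation fits of qHTS concentration-response.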

A short description of test [14]: Cell Viability - LYMP1-002 - Assay at 40 hr (AID 994).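 Also: 0% = DMSO only and full inhibition = 92 µM tetraoctylammonium bromide; nearly all actives have a fitted effect of over 60% in size.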 The essentials: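 LYMP1-002 human lymphoblastoid cells (2500/well, complete medium) were treated with compounds for 40 hr at 37 C. Intracellular ATP was measured by CellTiter-Glo luminescence, and AC50 values came from Hill-equation fits of concentration-response data; tetraoctylammonium bromide was the positive control.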

Test [15] in a line: qHTS Assay for Identification of Small Molecule Inducers of Hypoxia Response (AID 2120; active = well fitted curve in the direction sought with a large enough effect in the signal ratio, with a control signal flat, not every such curve was filed as active; the % refers to the signal ratio; also: 0% is about no effect). Put shortly:
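HRE-bla ME-180 cells in Opti-MEM with 0.5% dialyzed FBS, pre-plated 4-5 h, then compound titration for 17 h at 37 degrees Celsius. CCF4 loaded 2.5 h at room temperature; 460/530 nm ratio gave %Activity and AC50 for induction.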
On the technique in general: Quantitative high-throughput screening tests each substance at several concentrations.

Test [16] concerns the target Estrogen receptor (Homo sapiens) (UniProt P03372). The experiment in a line: qHTS assay for small molecule antagonists of estrogen receptor alpha signaling (AID 588513; active = well fitted curve in the direction sought with a large enough effect in the signal ratio, with a control signal flat, not every such curve was filed as active; the % refers to the signal ratio; also: % is scaled to controls: 0 for no effect and ±100 for the full control effect). Put shortly:
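ER-alpha-UAS-bla GripTite HEK 293 cells in 2% charcoal/dextran-treated FBS medium; compounds titrated (1:2, duplicate), then stimulated with 0.5 nM 17-beta-estradiol for 18 h at 37C. CCF4 beta-lactamase fluorescence; Hill-fit IC50 and efficacy.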

The target is the same in test [17]. Kind of test: qHTS assay for small molecule agonists of estrogen receptor alpha signaling (AID 588514; calls by dose curve;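 also: 0% = vehicle only and 100% = reference agonist; nearly all actives have a fitted effect of over 70% in size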). Put shortly: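 ER-alpha-UAS-bla GripTite HEK293 cells, 5000/well in 2% charcoal/dextran-stripped FBS medium, treated with compound titrations 18 h at 37 C. CCF4 beta-lactamase read by fluorescence after 2 h RT; normalised to 20 nM 17-beta-estradiol (100%) and DMSO (0%), Hill fit for EC50 and efficacy.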

For test [18], the target named is ATP-dependent 6-phosphofructokinase (Trypanosoma brucei brucei) (UniProt O15648). Kind of test: qHTS Assay to Find Inhibitors of T. brucei phosphofructokinase: hit validation (AID 492961).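 Also: luminescence reports ADP formed as PFK phosphorylates fructose-6-phosphate with ATP; % is scaled to controls: 0 for no effect and ±100 for the full control effect.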 Put shortly: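 Compounds titrated; %activity normalized to 0x and 1x enzyme controls, curve-fitted. Readout: ADP-Glo luminescence after 45 min room-temperature reaction of 1.25 nM PFK, 0.1 mM ATP, 0.5 mM F6P, pH 8.0.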
Chain of ATP-dependent 6-phosphofructokinase (Trypanosoma brucei brucei) (O15648 whole entry, looked up): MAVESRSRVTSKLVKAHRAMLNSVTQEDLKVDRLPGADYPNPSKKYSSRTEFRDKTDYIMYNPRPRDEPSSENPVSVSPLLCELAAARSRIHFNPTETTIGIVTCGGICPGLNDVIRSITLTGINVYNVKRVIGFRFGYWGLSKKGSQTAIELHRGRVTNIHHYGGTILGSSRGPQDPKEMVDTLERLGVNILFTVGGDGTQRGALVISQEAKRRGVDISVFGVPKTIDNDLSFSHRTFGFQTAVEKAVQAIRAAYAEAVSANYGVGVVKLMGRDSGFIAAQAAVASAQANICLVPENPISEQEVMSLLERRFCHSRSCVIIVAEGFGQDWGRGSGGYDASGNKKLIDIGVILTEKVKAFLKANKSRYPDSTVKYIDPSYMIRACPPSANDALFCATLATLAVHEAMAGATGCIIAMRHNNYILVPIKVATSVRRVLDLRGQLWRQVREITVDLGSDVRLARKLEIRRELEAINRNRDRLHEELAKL

Test [19] deals with Ubiquitin carboxyl-terminal hydrolase 1 (Homo sapiens) (UniProt O94782). Kind of test: Inhibitors of USP1/UAF1: Pilot qHTS (AID 504865).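 Also: rhodamine fluorescence freed from ubiquitin-rhodamine substrate followed over time; top concentration of the series differs between compounds; % is scaled to controls: 0 for no effect and ±100 for the full control effect; nearly all actives have a fitted effect of over 35% in size.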 The essentials:
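USP1/UAF1 complex at 1 nM preincubated 15 min at room temperature with compound, then Ub-Rho substrate added at 150 nM final. Fluorescence (480/540 nm) read kinetically in 50 mM HEPES pH 7.8, 0.5 mM EDTA, 1 mM TCEP, 0.1 mg/ml BSA, 0.01% Tween-20.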

Test [20] in a line: qHTS Assay for Lipid Storage Modulators (AID 1519; calls by dose curve; as to activity change, negative = inhibition: % is scaled to controls: 0 for no effect and ±100 for the full control effect). Conditions: Drosophila S3 cells, BODIPY lipid droplet/cell ratio, laser cytometry, cells loaded with oleic acid. The essentials:
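Cells seeded at 5,000 per well were treated with compounds over a concentration series and loaded with oleic acid (400 uM, as added). Lipid droplet fluorescence (488 nm excitation, 500-530 nm channel) was read by laser-scanning cytometry and normalized to 20 uM Triacsin C.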

Chain of Estrogen receptor (Homo sapiens) (P03372 whole entry, looked up): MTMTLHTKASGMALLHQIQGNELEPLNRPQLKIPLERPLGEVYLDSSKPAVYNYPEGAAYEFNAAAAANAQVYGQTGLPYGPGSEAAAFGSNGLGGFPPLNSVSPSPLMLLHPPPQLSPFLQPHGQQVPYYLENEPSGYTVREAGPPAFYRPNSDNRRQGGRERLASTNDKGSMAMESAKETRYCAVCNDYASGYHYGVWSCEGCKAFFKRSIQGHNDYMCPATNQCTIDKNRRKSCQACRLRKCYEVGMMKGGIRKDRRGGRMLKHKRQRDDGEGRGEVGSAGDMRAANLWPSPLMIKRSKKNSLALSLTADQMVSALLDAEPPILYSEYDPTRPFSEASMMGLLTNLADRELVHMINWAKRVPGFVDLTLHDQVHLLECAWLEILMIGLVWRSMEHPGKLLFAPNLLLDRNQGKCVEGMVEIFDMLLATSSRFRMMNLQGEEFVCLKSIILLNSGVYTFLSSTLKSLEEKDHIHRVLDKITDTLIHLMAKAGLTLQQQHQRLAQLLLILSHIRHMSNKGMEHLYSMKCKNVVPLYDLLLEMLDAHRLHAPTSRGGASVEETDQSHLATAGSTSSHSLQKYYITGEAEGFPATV
Chain of Ubiquitin carboxyl-terminal hydrolase 1 (Homo sapiens) (O94782 whole entry, looked up): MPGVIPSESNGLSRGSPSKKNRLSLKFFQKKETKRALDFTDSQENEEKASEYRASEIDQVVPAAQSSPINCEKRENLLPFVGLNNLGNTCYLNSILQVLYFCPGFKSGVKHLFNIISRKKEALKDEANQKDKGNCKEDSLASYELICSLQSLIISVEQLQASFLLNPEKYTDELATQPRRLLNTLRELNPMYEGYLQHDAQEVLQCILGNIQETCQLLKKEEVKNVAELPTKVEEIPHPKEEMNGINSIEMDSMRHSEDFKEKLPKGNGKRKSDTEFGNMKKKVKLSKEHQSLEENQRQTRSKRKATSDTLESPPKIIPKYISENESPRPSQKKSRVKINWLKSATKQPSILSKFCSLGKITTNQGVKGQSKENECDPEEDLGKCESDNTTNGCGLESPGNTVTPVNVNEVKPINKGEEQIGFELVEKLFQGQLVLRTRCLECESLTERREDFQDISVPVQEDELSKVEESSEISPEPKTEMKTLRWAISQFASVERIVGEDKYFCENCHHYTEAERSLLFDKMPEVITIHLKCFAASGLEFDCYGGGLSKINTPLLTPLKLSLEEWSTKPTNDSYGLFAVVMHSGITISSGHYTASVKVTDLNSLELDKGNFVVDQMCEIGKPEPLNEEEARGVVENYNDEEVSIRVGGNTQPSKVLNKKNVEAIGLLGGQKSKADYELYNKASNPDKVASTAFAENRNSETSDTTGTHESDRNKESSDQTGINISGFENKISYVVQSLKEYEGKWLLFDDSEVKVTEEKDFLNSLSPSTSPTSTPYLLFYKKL

On to `CC(C)C[C@H](NC(=O)[C@@H]1O[C@H]1C(=O)O)C(=O)NCCCCN=C(N)N`, for which the outcome in test [1] and in test [2] was inactive.

`C[C@]1(C2CCCC2)Cc2cc(OCC(=O)O)c(Cl)c(Cl)c2C1=O`: the outcome in test [1] and in [2] was inactive.

As for `COc1ccc(CCC(=O)c2c(O)cc(O[C@@H]3O[C@H](CO)[C@@H](O)[C@H](O)[C@H]3O[C@@H]3O[C@@H](C)[C@H](O)[C@@H](O)[C@H]3O)cc2O)cc1O`, the result in [3], in test [4], in test [5], in test [6], in [7] and in test [8] was inactive. Besides, the molecule was classed as inactive in [9], in test [10], in test [11], in test [12], in [13] and in test [14]. For the same molecule, the call in test [15], in [16] and in [17] was inactive.

As to `CCOC(=O)C(CCc1ccccc1)NC(C)C(=O)N1Cc2ccccc2CC1C(=O)O` (stereo not given), the call in test [18] and in test [19] was inactive.

With `CCc1cccc2c3c([nH]c12)[C@@](CC)(CC(=O)O)OCC3`, in test [20] (at 25.7 µM (top of the series)), the activity change, negative = inhibition is -1.67% (inactive). In addition, the max response in test [20] (measured here: cell count channel max response) came out at 8.85%; in test [20] (measured here: lipid channel max response) it was 4.97%.

For `C=C1C[C@]23C[C@@]1(O)CC[C@H]2[C@@]12C=C[C@H](O)[C@@](C)(C(=O)O1)[C@H]2[C@@H]3C(=O)O`, the molecule was called inactive in [3], in [4], in test [5], in test [6], in test [7] and in test [8]. The outcome in test [9], in test [10], in [11], in test [12], in test [13] and in [14] was inactive. Further, in test [15], the call was inactive.

As for `O=C(/C=C/C=C/c1ccc2c(c1)OCO2)N1CCCCC1`, the call in test [19], in test [16] and in test [17] was inactive.
